These results are taken from PubChem BioAssay (EPA / NIEHS).

Read-out in assay [1]: Interleukin-8 (IL8), CXCL8 (gene 3576)
Put plainly: BSK_CASM3C_IL8: BioMAP Diversity Plus: CASM3C Assay for Interleukin-8 (IL8) Biomarker Activity (AID 2283042).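 Further: IL-8 protein level quantified by ELISA.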 Particulars: primary human coronary artery smooth muscle cells; actives raise or lower the signal.

Read-out in assay [2]: Human Leukocyte Antigen - DR isotype (HLADR), HLA-DRA (gene 3122)
Put plainly: BSK_CASM3C_HLADR: BioMAP Diversity Plus: CASM3C Assay for Human Leukocyte Antigen - DR isotype (HLADR) Biomarker Activity (AID 2283043).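 Further: cell-surface HLA-DR protein level quantified by ELISA.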 Conditions: primary human coronary artery smooth muscle cells; actives raise or lower the signal.

Read-out in assay [3]: Macrophage colony-stimulating factor (MCSF), CSF1 (gene 1435)
Briefly: BSK_CASM3C_MCSF: BioMAP Diversity Plus: CASM3C Assay for Macrophage colony-stimulating factor (MCSF) Biomarker Activity (AID 2283044).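 Further: M-CSF protein amount quantified by ELISA after 24 h exposure.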 Conditions: primary human coronary artery smooth muscle cells; actives raise or lower the signal.

Read-out in assay [4]: Low-density lipoprotein receptor (LDLR), LDLR (gene 3949)
Put plainly: BSK_CASM3C_LDLR: BioMAP Diversity Plus: CASM3C Assay for Low-density lipoprotein receptor (LDLR) Biomarker Activity (AID 2283045).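 Further: LDLR protein level on the cell surface quantified by ELISA.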 Conditions: primary human coronary artery smooth muscle cells; actives raise or lower the signal.

Read-out in assay [5]: Monocyte Chemoattractant Protein-1 (MCP1), CCL2 (gene 6347)
Put plainly: BSK_CASM3C_MCP1: BioMAP Diversity Plus: CASM3C Assay for Monocyte Chemoattractant Protein-1 (MCP1) Biomarker Activity (AID 2283046).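 Further: MCP-1 level quantified by ELISA 24 h after dosing.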 Particulars: primary human coronary artery smooth muscle cells; actives raise or lower the signal.

Assay [6] can be described thus: BSK_CASM3C_Proliferation: Cell Proliferation Assessment in the BioMAP Diversity Plus: CASM3C Assay (AID 2283047).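 Further: sulforhodamine B total protein stain as relative cell number at 560 nm; sub-confluent cells exposed 48 h before staining; fitted both ways against DMSO so gain or loss of cell number.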 Particulars: primary human coronary artery smooth muscle cells.
Read-out in assay [7]: Monokine induced gamma interferon (MIG), CXCL9 (gene 4283)
Briefly: BSK_CASM3C_MIG: BioMAP Diversity Plus: CASM3C Assay for Monokine induced gamma interferon (MIG) Biomarker Activity (AID 2283048).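 Further: MIG protein level measured by ELISA.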 Particulars: primary human coronary artery smooth muscle cells; actives raise or lower the signal.

Read-out in assay [8]: serum amyloid A (SAA), SAA1 (gene 6288)
Briefly: BSK_CASM3C_SAA: BioMAP Diversity Plus: CASM3C Assay for serum amyloid A (SAA) Biomarker Activity (AID 2283049).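 Further: SAA protein level quantified by ELISA.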 Conditions: primary human coronary artery smooth muscle cells; actives raise or lower the signal.

A short description of assay [9]: BSK_CASM3C_SRB: Viability Assessment in the BioMAP Diversity Plus: CASM3C Assay (AID 2283050).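 Further: total protein by SRB staining as cytotoxicity measure in parallel cultures; cells exposed to compound for 24 h.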 Particulars: primary human coronary artery smooth muscle cells.
Read-out in assay [10]: Thrombomodulin, THBD (gene 7056)
Briefly: BSK_CASM3C_Thrombomodulin: BioMAP Diversity Plus: CASM3C Assay for Thrombomodulin Biomarker Activity (AID 2283051).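 Further: thrombomodulin protein level measured by ELISA 24 h after dosing.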 Conditions: primary human coronary artery smooth muscle cells; actives raise or lower the signal.

More than one record can exist for a structure, and the calls need not agree. Calls of active or inactive are those of the source. How the source made its calls: active means hit-call score of the fitted dose curve at least 0.9, where 1 is the maximum; inactive means score below 0.9.

`CC(C)(C)[C@@H](O)[C@@H](Cc1ccc(Cl)cc1)n1cncn1`: the outcome in assay [1], in assay [2], in assay [3], in [4], in assay [5] and in assay [6] was inactive. Also, the outcome in assay [7], in assay [8], in assay [9] and in assay [10] was inactive.

Take `C#CCOC(=O)[C@@H](C)Oc1ccc(Oc2ncc(Cl)cc2F)cc1`: the result in assay [1], in [2], in [3], in assay [4], in assay [5] and in [6] was inactive. Also, the result in assay [7], in assay [8], in assay [9] and in assay [10] was inactive.

As a reminder, the AC50 is the concentration at which the activity in the assay is half-maximal. As for `CC(C)CCCCCCc1ccc(O)cc1`, the AC50 in [1] was 36.2 µM (active); in assay [2] it was 28.8 µM (active); in [3] it was 31.2 µM (active); in assay [5] it was 34.3 µM (active); in [6] it was 15 µM (active); in assay [7], 35.8 µM (active). For the same molecule, the results for the half-maximal activity concentration (AC50) in [8], in [9] and in [10] were 30.9 µM (active), 32.6 µM (active) and 4.65 µM (active), respectively.

For the molecule `CC1(C)C(C=C(Cl)Cl)C1C(=O)OCc1cccc(Oc2ccccc2)c1` (centres undefined), the outcome in assay [1], in assay [2], in [3], in assay [4], in [5] and in assay [6] was inactive. Further, the outcome in assay [7], in assay [8] and in assay [9] was inactive. Also, the AC50 in [10] was 13.4 µM (active).

For the molecule `C[C@]12CC[C@@H]3c4ccc(O)cc4C[C@@H](CCCCCCCCCS(=O)CCCC(F)(F)C(F)(F)F)[C@H]3[C@@H]1CC[C@@H]2O` (some centres undefined), the outcome in [1], in [2], in assay [3], in assay [5], in assay [6] and in assay [7] was inactive. Moreover, the result in assay [8], in [9] and in assay [10] was inactive. The half-maximal activity concentration (AC50) in assay [4] was 2.73 µM (active).

For `CCCN(CCC)C(=O)SCC`, the result in [1], in assay [2], in assay [3], in assay [4], in assay [5] and in assay [6] was inactive. Further, the outcome in assay [7], in [8], in [9] and in assay [10] was inactive.

In the case of `COC(=O)c1ccccc1C(=O)O`, the result in [1], in assay [2], in assay [3], in [4], in [5] and in assay [6] was inactive. Moreover, the outcome in [7], in [8], in assay [9] and in [10] was inactive.

As for `Oc1ccc(C(c2ccc(O)cc2)C(Cl)(Cl)Cl)cc1`, the outcome in assay [1], in [2], in [4], in assay [5], in assay [7] and in assay [8] was inactive. In addition, the AC50 in assay [3] is 9.36 µM (active); in assay [6] it was 20 µM (active); in [9], 20.9 µM (active); in assay [10], 15.5 µM (active).

As to `CCN(Cc1c(F)cccc1Cl)c1c([N+](=O)[O-])cc(C(F)(F)F)cc1[N+](=O)[O-]`, the result in assay [1], in [2], in assay [3], in [5], in assay [7] and in assay [8] was inactive. Moreover, the outcome in [9] and in assay [10] was inactive. Further, the AC50 in assay [4] was 13.5 µM (active); in assay [6], 12.3 µM (active).

As to `CCSC(=O)N(CC(C)C)CC(C)C`, the result in assay [1], in assay [2], in [3], in assay [4], in assay [5] and in [6] was inactive. Besides, the outcome in assay [7], in assay [8], in [9] and in assay [10] was inactive.

Consider `O=C(c1ccc(O)cc1O)c1ccc(O)cc1O`, for which the outcome in [1], in [2], in assay [3], in assay [4], in assay [5] and in assay [6] was inactive. In addition, the result in [7], in assay [8], in assay [9] and in assay [10] was inactive.

As for `C[C@]12C[C@H](O)[C@H]3[C@@H](CCC4=CC(=O)CC[C@@]43C)[C@@H]1CC[C@@H]2C(=O)CO`, the AC50 is 0.551 µM (active) in [1]; 21.1 µM (active) in assay [4]; 0.573 µM (active) in assay [5]; 0.397 µM (active) in assay [6]; 0.668 µM (active) in [8]. For the same molecule, the result in assay [2], in assay [7], in assay [9] and in assay [10] was inactive.

As to `CCOC(=O)COc1cc(-n2ncc(C(F)(F)F)c(C)c2=O)c(F)cc1Cl`, the result in assay [1], in assay [2], in assay [3], in assay [4], in assay [5] and in assay [6] was inactive. Moreover, the outcome in [7], in assay [8], in assay [9] and in assay [10] was inactive.

Regarding `CC(C)(c1ccc(O)cc1)c1ccc(O)cc1`, the outcome in [1], in assay [2], in assay [3], in [4], in [5] and in [6] was inactive. Moreover, the result in [7], in assay [8], in assay [9] and in [10] was inactive. Moreover, the AC50 in assay [10] is 8.47 µM (active).

In the case of `C=CCOC(Cn1ccnc1)c1ccc(Cl)cc1Cl` (centres undefined), the outcome in assay [1], in [2], in assay [3], in assay [4], in assay [5] and in [6] was inactive. Moreover, the result in [7], in assay [8], in assay [9] and in [10] was inactive.
